UDG counterscr: UDG inhibition counter-screen. FRET deamination/UDG coupled assay, UDG read, 4 h. Potency, µM (highest dose often 115 µM), inactives show at the highest dose activity change, negative = inhibition, hits mostly inhibitors. actives 0.14% (n = 91,000); further: potency means the concentration at half of the fitted maximal effect; on the % scale 0 is the no-effect control and ±100 the full control effect; nearly all actives have a fitted effect of over 65% in size
DRV1 agonist: activates human resolvin D1 receptor GPR32 | O75388 | CHO-K1 GPR32 beta-arrestin PathHunter luminescence, 90 min; zero percent set by DMSO-only wells | activation, % at 76.9 µM | actives 2.5% (n = 48,000);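 active means activation of at least 60% and not above a set upper limit, about 1 call in 100 departs from these limits; inconclusive means activation of 40% to 60%, or above that upper limit; inactive means activation under 40%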; further: 0% is about no effect
Target sequence (O75388 whole entry, looked up): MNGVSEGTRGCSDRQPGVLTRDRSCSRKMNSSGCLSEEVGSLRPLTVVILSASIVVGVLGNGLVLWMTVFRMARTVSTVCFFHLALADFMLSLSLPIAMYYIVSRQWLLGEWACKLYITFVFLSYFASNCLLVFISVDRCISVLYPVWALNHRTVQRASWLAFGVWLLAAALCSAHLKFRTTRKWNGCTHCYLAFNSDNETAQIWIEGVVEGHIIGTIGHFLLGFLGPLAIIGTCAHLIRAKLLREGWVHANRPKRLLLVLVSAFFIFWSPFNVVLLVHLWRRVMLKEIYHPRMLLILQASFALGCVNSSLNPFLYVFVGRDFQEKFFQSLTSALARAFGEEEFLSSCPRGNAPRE
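Engineered CHO-K1 line co-expressing GPR32-ProLink and EA-beta-arrestin. Compound treatment lasted 90 min at 37 °C. Luminescence was recorded after 1 h with substrate at ambient temperature, relative to DMSO basal wells.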
AID inh: inhibitors of human activation induced cytidine deaminase; Q9GZX7; AID deamination FRET fluorescence, UDG-coupled, 4 h; Potency, µM (doses to about 115 µM), hits mostly inhibitors; actives 0.32% (n = 91,000); AID 1347428; further: potency means the concentration at half of the fitted maximal effect; on the % scale 0 is the no-effect control and ±100 the full control effect; nearly all actives have a fitted effect of over 25% in size
Target sequence (Q9GZX7 whole entry, looked up): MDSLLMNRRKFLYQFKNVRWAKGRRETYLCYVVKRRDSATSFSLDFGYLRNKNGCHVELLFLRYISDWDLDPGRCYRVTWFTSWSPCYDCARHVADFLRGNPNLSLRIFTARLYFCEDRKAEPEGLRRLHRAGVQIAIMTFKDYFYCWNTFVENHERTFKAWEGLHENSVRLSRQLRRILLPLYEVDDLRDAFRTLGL
An asterisk follows results filed as active; [ ] = dose if it differs, or a comment. This excerpt belongs to a sample that is enriched for hits. Unless noted, the call rests on the fitted dose curve; in most records, active means well fitted curve in the direction sought with a large enough effect; inconclusive means small, poorly fitted or top-dose-only effect, or another doubt; inactive means no such curve, though single readings can be large; an effect the other way counts as inactive or inconclusive.

For CCCCn1c(NCc2cc(Cl)ccc2O)nc2ccccc21 the results were UDG counterscr 19%, DRV1 agonist 102* and AID inh inactive.
For Cc1ccc(S(=O)(=O)N2CCn3cccc3C2c2ccccc2)cc1 (configuration not stated) the results were UDG counterscr 89µM* and AID inh inactive.
CCOC(=O)c1c(Nc2ccccc2)nnc(-c2ccccc2)c1-c1ccccc1 was read as UDG counterscr 7%, DRV1 agonist -16 and AID inh inactive.
`COc1ccc(-c2noc(C3CC(=O)N(c4ccccc4)C3)n2)c(OC)c1` (configuration not stated) gave UDG counterscr -6%, DRV1 agonist inconclusive and AID inh inactive.
`CC(C)(C)c1ccc(C(=O)NNc2ncnc3c2cnn3-c2ccccc2)cc1` gave UDG counterscr -26%, DRV1 agonist 104* and AID inh inactive.
`CCOc1cc(C(=O)Nc2ccc(NS(C)(=O)=O)cc2)ccc1OC` gave UDG counterscr 5% and AID inh inactive.
COCCCN(CCOC)Cc1ccccc1 was read as UDG counterscr 7% and AID inh inactive.
C=CCNC(=O)COC(=O)c1cc(-c2ccc(C)o2)nc2ccccc12 was read as UDG counterscr -1% and AID inh inactive.
Screening Cc1ccccc1Nc1c(-c2ccccc2)nc2cccc(C)n12 returned UDG counterscr -10%, DRV1 agonist -20 and AID inh inactive.
CCOC(=O)c1c(C)oc2nc(C)nc(NCc3ccc(Cl)cc3)c12 was read as UDG counterscr 8%, DRV1 agonist -4 and AID inh inactive.
For Cc1ccc(NC(=O)C2CCCN(S(=O)(=O)c3c(C)n[nH]c3C)C2)cc1Cl (configuration not stated) the results were UDG counterscr -16%, DRV1 agonist 41 and AID inh inactive.
For CCC(=O)Nc1sc2c(c1C#N)CCC(C)C2 (configuration not stated) the results were UDG counterscr -9% and AID inh inactive.
Screening O=C(CCc1ncc(-c2ccccc2F)o1)N1CCN(CC(=O)N2CCCCC2)CC1 returned UDG counterscr -9% and AID inh inactive.
COc1ccc(NS(=O)(=O)c2ccc(NC(=O)N3CCCC3)cc2)cc1 was read as UDG counterscr -2%[57.5 µM], DRV1 agonist 37 and AID inh inactive.
For COc1ccc(-c2nn(C)c3sc(C(=O)N4CCN(c5cccc(Cl)c5)CC4)cc23)cc1OC the results were UDG counterscr inconclusive, DRV1 agonist -16 and AID inh 79µM*.
Cc1cccc(CS(=O)(=O)c2ncc(Cl)c(C(=O)Nc3nc4ccc(F)cc4s3)n2)c1 was read as UDG counterscr 2%, DRV1 agonist 10 and AID inh inactive.
Screening COc1ccc(NS(=O)(=O)c2ccc(-n3cccn3)cc2)cc1OC returned UDG counterscr -1%, DRV1 agonist 14 and AID inh inactive.
COc1ccc(CNC(=O)CC(C)CC2=NS(=O)(=O)c3ccccc3N2)cc1 (configuration not stated) was read as UDG counterscr 3%, DRV1 agonist 5 and AID inh inactive.
For CCCN1CCN(c2nnc(-n3cccc3CN3CCN(c4ccccc4)CC3)s2)CC1 the results were UDG counterscr 3% and AID inh inactive.
`CC(C)CCNC(=O)Cn1c(=O)n(CCC(C)C)c(=O)c2sccc21` gave UDG counterscr -3% and AID inh inactive.
`O=C(NCCc1csc2nc(-c3ccc(F)cc3)nn12)c1ccco1` gave UDG counterscr -7%, DRV1 agonist 4 and AID inh inactive.
`COc1ccc(Nc2oc(-c3ccc(COc4ccccc4C)o3)nc2C#N)cc1` gave UDG counterscr -14%, DRV1 agonist -20 and AID inh inconclusive.
Screening Cc1ccc(NC(=O)CSc2nc(-c3cccs3)nc3cc(=O)[nH]n23)cc1 returned UDG counterscr 11%, DRV1 agonist 99* and AID inh inactive.
CC(=O)N1c2ccc(S(=O)(=O)NCC3CCC(C(=O)Nc4cccc(F)c4)CC3)cc2CC1C (configuration not stated) was read as UDG counterscr -1%, DRV1 agonist 64* and AID inh inactive.
COC(=O)c1ccc(Oc2c(C)oc3cc(OCC(=O)c4ccc(OC)cc4)ccc3c2=O)cc1 was read as UDG counterscr -8% and AID inh inactive.
Screening Cc1ccccc1Nc1c(-c2ccc(Cl)s2)nc2cccc(C)n12 returned UDG counterscr -8%, DRV1 agonist 61* and AID inh inactive.
For CCn1c(=O)cc(SCC(=O)NCCc2ccc(Cl)cc2)c2ccccc21 the results were UDG counterscr -19%, DRV1 agonist inconclusive and AID inh inconclusive.
C/C=C/C[N+](C)(C/C=C/C)CC(=O)C(C)(C)C was read as UDG counterscr 2% and AID inh inactive.
Screening COc1ccc(NC(=O)Nc2cccc(-c3cn4cccnc4n3)c2)cc1 returned UDG counterscr 11%, DRV1 agonist 77* and AID inh inactive.
Screening CCn1cc2nc(SCc3ccc(F)cc3)n(CCc3ccccc3)c(=O)c2n1 returned UDG counterscr -14%, DRV1 agonist 12 and AID inh 35µM*.
CCOc1ccc(NS(=O)(=O)c2ccc(NC(=O)N3CCCC3)cc2)cc1 was read as UDG counterscr -10%[57.5 µM], DRV1 agonist 65* and AID inh inactive.
CC(C)CNC(=O)NC(=O)CN(C)C1CCCCCC1 was read as UDG counterscr 3% and AID inh inactive.
C#CC[N+](C)(C)CCN1C(=O)C2C3C=CC(C3)C2C1=O (configuration not stated) was read as UDG counterscr 1% and AID inh inactive.
Screening COc1ccc(NS(=O)(=O)c2ccc3c(c2)NC(=O)CS3)cc1 returned UDG counterscr 2% and AID inh inactive.
Screening Cc1ccc(C)c(N2CCN(S(=O)(=O)c3ccc(-c4coc(C)n4)cc3)CC2)c1 returned UDG counterscr -7%, DRV1 agonist -1 and AID inh inactive.
COc1ccc(NC(=O)c2c(C)oc3ccc(O)c(CN4CCC(C)CC4)c23)cc1Cl was read as UDG counterscr 6%, DRV1 agonist 83* and AID inh inactive.
`COc1cccc(/C=C/c2nc(C#N)c(NCc3ccco3)o2)c1` gave UDG counterscr -8% and AID inh inactive.
`CCS(=O)(=O)N1CCc2cc(C(=O)Nc3cc(C)cc(C)c3)ccc21` gave UDG counterscr inconclusive, DRV1 agonist -6 and AID inh inactive.
COc1ccc(OC)c(S(=O)(=O)N2CCC(n3c(C)nc4cccnc43)CC2)c1 was read as UDG counterscr 24%, DRV1 agonist 65* and AID inh inactive.
COc1cccc(C(=O)Nc2nc(-c3nnn(-c4ccccc4C(F)(F)F)c3C)ns2)c1 was read as UDG counterscr 41%, DRV1 agonist 91* and AID inh inactive.
`CCN(c1ccc(C)cc1)S(=O)(=O)c1nnc(NC(=O)c2cccs2)s1` gave UDG counterscr -4%[57.5 µM], DRV1 agonist 85* and AID inh inactive.
For ClCC(Cl)C[n+]1cccc2ccccc21 (configuration not stated) the results were UDG counterscr -7% and AID inh inactive.
Screening Cc1ccc(NC(=O)c2ccc(C)c(S(=O)(=O)N3CCCCCC3)c2)cc1 returned UDG counterscr -2%, DRV1 agonist 39 and AID inh inactive.
